Screening data from PubChem BioAssay.
LmPK inh = inhibitors of Leishmania mexicana pyruvate kinase; purified LmPK, Kinase-Glo ATP luminescence, 1 h; Potency, µM (top dose mostly 57.5 µM), inactives show at the highest dose activity change, negative = inhibition, actives largely listed as inhibitors; actives 0.37% (n = 290,000); further: potency means the concentration at half of the fitted maximal effect; on the % scale 0 is the no-effect control and ±100 the full control effect
Target sequence (Q27686 whole entry, looked up): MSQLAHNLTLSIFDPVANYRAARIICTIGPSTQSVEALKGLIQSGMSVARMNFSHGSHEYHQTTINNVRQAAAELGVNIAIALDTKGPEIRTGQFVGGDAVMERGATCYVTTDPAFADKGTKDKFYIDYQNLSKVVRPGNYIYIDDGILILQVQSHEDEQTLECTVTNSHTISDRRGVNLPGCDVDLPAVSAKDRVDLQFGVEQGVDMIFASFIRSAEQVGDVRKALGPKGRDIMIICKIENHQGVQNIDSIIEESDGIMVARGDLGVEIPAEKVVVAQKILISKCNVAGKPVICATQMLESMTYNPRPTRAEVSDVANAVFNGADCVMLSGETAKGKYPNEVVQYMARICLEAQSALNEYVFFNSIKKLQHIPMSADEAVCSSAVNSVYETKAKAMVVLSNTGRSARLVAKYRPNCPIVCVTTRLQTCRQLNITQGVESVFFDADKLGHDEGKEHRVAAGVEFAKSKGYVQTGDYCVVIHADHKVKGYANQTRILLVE
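qHTS format; LmPK 0.1 nM; substrates PEP 0.5 mM and ADP 0.1 mM. One-hour room-temperature incubation, then coupled luciferase luminescence; 0.5 nM enzyme wells mark activation.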
Sm TGR inh = inhibitors of Schistosoma mansoni thioredoxin glutathione reductase. Potency, µM (top dose mostly 114 µM), for inactives: at the top dose activity change, negative = inhibition, hits mostly inhibitors. Q962Y6. purified TGR, DTNB reduction, TNB absorbance 405 nm. actives 3% (n = 360,000); further: potency means the concentration at half of the fitted maximal effect; on the % scale 0 is the no-effect control and ±100 the full control effect; nearly all actives have a fitted effect of over 60% in size
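First, TGR (20 nM dispensed) and NADPH were mixed with compound. Second, a 15 min room-temperature incubation followed. Third, further NADPH and then DTNB were added to start the reaction. Finally, TNB absorbance was monitored kinetically.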
TbPYK inhibitor = inhibitors of Trypanosoma brucei pyruvate kinase | actives 0.12% (n = 410,000) | AID 624173 | Potency, µM (top dose mostly 76.8 µM), inactives show top-dose activity, negative = inhibition, actives largely listed as inhibitors | TbPYK enzyme, Kinase-Glo Plus ATP luminescence, 45 min; further: potency means the concentration at half of the fitted maximal effect; on the % scale 0 is the no-effect control and ±100 the full control effect; nearly all actives have a fitted effect of over 50% in size
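Readout: single end-point luminescence (Kinase-Glo Plus, 10 min). Reaction conditions were TbPYK/substrate plus 130 uM ADP, 45 min at RT, pH 7.2 TEA buffer. No-enzyme wells served as controls, and data were normalized before concentration-response fitting.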
NS1 function inh = inhibitors of influenza NS1 protein function; Potency, µM (doses to about 46.1 µM), for the others: at the top dose activity, positive = more growth; actives 0.4% (n = 270,000); calls by dose curve; further: potency means the concentration at half of the fitted maximal effect; actives are rising curves; nearly all actives have a fitted effect of over 50% in size
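Read-out: OD600 growth recovery of NS1-expressing budding yeast. Cells grown overnight at 30C in -URA glucose medium, washed, resuspended and diluted 1:100 in 2% galactose assay medium, pH 6.0. Same strain lacking NS1 served as positive control.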
RE007 growth inh = less growth of the S. pombe RE007 Vpr strain | S. pombe RE007 Vpr strain, BacTiter-Glo ATP luminescence, 24 h | Potency, µM (doses to about 92.2 µM), for the others: at the highest dose activity change, negative = less growth, most hits filed as inhibitors | actives 0.21% (n = 360,000) | AID 651644; active means well fitted falling curve with a large enough effect; inconclusive means small, poorly fitted or top-dose-only effect; inactive means no such curve, though single readings can be large or run the other way; further: potency means the concentration at half of the fitted maximal effect; on the % scale 0 is the no-effect control and ±100 the full control effect; nearly all actives have a fitted effect of over 50% in size
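Fission yeast RE007 carrying one integrated HIV-1 vpr copy, seeded at OD 0.01 in PMG+AL medium with 23 nL pinned compound. Grown 24 h at 30 degrees; viability read by BacTiter-Glo luminescence after 5 min.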
Giardia FBPA inh = inhibitors of Giardia lamblia fructose-1,6-bisphosphate aldolase | actives 0.71% (n = 290,000) | Potency, µM (highest dose often 59.6 µM), without a hit: at the top dose activity, negative = inhibition, actives largely listed as inhibitors | purified Giardia FBPA | A8B2U2; further: potency means the concentration at half of the fitted maximal effect; on the % scale 0 is the no-effect control and ±100 the full control effect; nearly all actives have a fitted effect of over 55% in size
Target sequence (A8B2U2 whole entry, looked up): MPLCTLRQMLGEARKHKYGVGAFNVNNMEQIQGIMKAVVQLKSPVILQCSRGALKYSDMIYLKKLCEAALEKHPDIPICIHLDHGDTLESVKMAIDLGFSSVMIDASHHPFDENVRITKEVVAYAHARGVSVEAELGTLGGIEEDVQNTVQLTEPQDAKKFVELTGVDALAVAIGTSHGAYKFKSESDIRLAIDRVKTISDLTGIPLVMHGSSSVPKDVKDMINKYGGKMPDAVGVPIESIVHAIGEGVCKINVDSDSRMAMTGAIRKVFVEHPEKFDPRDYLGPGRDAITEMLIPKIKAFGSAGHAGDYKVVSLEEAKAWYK
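40 nM FBPA preincubated 10 min at RT with compound (up to 57.5 uM final), then substrate plus GAPDH/TPI/NAD/arsenate coupling and diaphorase/resazurin added. Fluorescence read after 20 min at RT, 525/598 nm.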
Flu NS1 inh = influenza NS1 function inhibition validation; shares compounds with NS1 function inh; influenza NS1 function cell assay, 15-point titration; activity change, negative = inhibition, % at 32.9 µM; 1,400 tested, under 10 active; AID 492980; calls by dose curve; further: 0% is about no effect
Flu PR8 replic = reduces influenza A/PR/8/34 replication in MDCK cells; shares compounds with NS1 function inh; virus titer (log TCID50), log10 TCID50 at 5 µM; MDCK infected influenza A/PR/8/34, virus titer TCID50; stronger effect = lower value; AID 504647; actives 30% (n = 95); call rule not given here
Numbers without * were called inactive; ? = inconclusive; . = not tested or not shown; ! = not confirmed by another sample; [ ] = remark or other dose. The list is not random: actives were taken first. Their share in the collection is about 3.5%. Unless noted, the call rests on the fitted dose curve; in most records, active means well fitted curve in the direction sought with a large enough effect; inconclusive means small, poorly fitted or top-dose-only effect, or another doubt; inactive means no such curve, though single readings can be large; an effect the other way counts as inactive or inconclusive.

SMILES | LmPK inh | Sm TGR inh | TbPYK inhibitor | NS1 function inh | RE007 growth inh | Giardia FBPA inh | Flu NS1 inh | others
Cc1ccc(C)c(N2CCN(S(=O)(=O)c3ccc4c(c3)OCCO4)CC2)c1 | 3% | 16% | -5% | -8% | -7% | 0% | .
COc1ccccc1/C=C/C=C1\Oc2c(ccc(O)c2CN2CCN(CCO)CC2)C1=O | -4% | ? | -3% | 28% | -1% | -18% | .
COc1cc(NC(=O)COC(=O)c2cc(S(=O)(=O)N3CCCCC3)ccc2Cl)c(C)cc1[N+](=O)[O-] | 1% | -8% | 4% | 14µM* | 10% | 0% | 10 | Flu PR8 replic=8.3
Cc1ccc2nsnc2c1NC(=O)Cc1ccc(Cl)cc1 | 4% | 6% | 1% | -2% | 9% | 3% | .
Cc1cc(O)ccc1Nc1nc(-c2sc(N)nc2C)cs1 | -1% | -27% | -10% | 11µM* | -9% | -6% | 6
Cc1ccc(C(=O)N2NC(c3ccc(F)cc3)C3C(=O)N(c4ccc(C)cc4)C(=O)C32)cc1 (stereo not drawn) | 2% | -7% | -3% | 5% | -4% | 1% | .
O=C(/C=C/c1ccccc1)Nc1scc(-c2ccccc2)c1C(=O)O | -11% | 17% | 4% | 4% | -11% | ? | .
Cc1nc2ccc(S(=O)(=O)Nc3cccc(-c4nc5cccnc5s4)c3)cc2s1 | 5% | 5% | 3% | 11µM* | -5% | 16% | -34
O=C(C=Cc1ccco1)c1ccc([N+](=O)[O-])cc1 | . | . | -5% | . | -13% | . | .
Cc1[nH]n(-c2ccccc2)c(=O)c1C=NCCc1ccccc1 | -1% | . | 5% | -8% | 7% | 0% | .
COc1ccc(NC(=O)CC2C(=O)N(c3ccc(F)cc3)C(=O)N2Cc2cccnc2)cc1 (stereo not drawn) | . | 5% | 1% | . | . | . | .
Cc1ccc(/C=C/C(=O)NCCCN2CCN(CCCNC(=O)/C=C/c3ccc(C)o3)CC2)o1 | 2% | -12% | -8% | -7% | 12% | -1% | .
CC1CCCN(CCCNC(=O)c2ccc(CS(=O)(=O)c3c(Cl)cccc3Cl)o2)C1 (stereo not drawn) | -10% | 2% | 1% | -1% | -10% | . | .
Cc1ccc(-c2csc(N3CCC(NS(=O)(=O)c4ccc5c(c4)OCCO5)CC3)n2)cc1 | 4% | 10% | -7% | ? | -11% | -8% | -1 | Flu PR8 replic=7.7
CC(=O)N1CCN(c2csc3ccc(Cl)cc3c2=O)CC1 | . | -11% | 0% | . | . | . | .
C/C(CC(=O)Nc1ccc2c(c1)OCO2)=N\NC(=O)c1ccccc1N | 0% | ? | -1% | 6% | 9% | 5% | .
Cc1ccc(-n2nc(C)c3c2OC(N)=C(C#N)C3c2ccoc2)cc1 (stereo not drawn) | 15% | ? | -3% | 2.5µM* | -9% | -11% | 7
Cc1ccc(CNC(=O)CCS(=O)(=O)c2cc3c4c(c2)CCN4C(=O)CC3)cc1 | . | 35% | 0% | . | . | . | .
COc1ccc(/C=C/N(CCc2ccc(OC)c(OC)c2)C(=O)c2ccccn2)cc1 | . | . | . | . | . | -5%[12.9 µM] | .
COC(=O)C1=C(C)N(Cc2ccco2)C(=O)/C1=C\c1ccc(N(C)C)cc1 | -1% | -34% | 0% | 35% | 15% | -4% | .
CCC(=O)NCc1nc2ccccc2n1Cc1ccccc1 | . | 4% | 4% | . | . | . | .
Cc1ccc(NC(=O)CSc2nc(O)cc(=O)n2C)cc1 | 5% | 28% | -1% | 11µM* | -2% | 4% | ?
CC(C)=C(NC(=O)c1ccccc1)C(=O)N1CCOCC1 | 3% | 4% | -2% | 5% | -4% | 9% | .
COc1ccccc1-n1c(SCC(=O)Nc2cccc(C(=O)O)c2)nnc1-c1ccccc1C | 11% | 10% | 0% | 13µM* | -6% | 6% | 30
COc1cc(SC)ccc1C(=O)N1CCN(c2ccccc2F)CC1 | 7% | . | -8% | -8% | -7% | 0% | .
SMILES | LmPK inh | Sm TGR inh | TbPYK inhibitor | NS1 function inh | RE007 growth inh | Giardia FBPA inh | Flu NS1 inh | others
CCCC/C=C/C(NC(=O)Oc1cccc(C(F)(F)F)c1)c1ccccc1 (stereo not drawn) | . | . | . | . | . | 4% | .
O=C(Cc1cc(=O)[nH][nH]1)N/N=C/c1c(Cl)cccc1Cl | 2% | 3% | -5% | 10µM* | 4% | 3% | ?
O=C(Nc1cccc(S(=O)(=O)NC2=NCCCCC2)c1)c1cc(-c2ccc(Cl)cc2)nc2ccccc12 | 2% | 6% | -2% | 11µM* | -1% | -9% | 24
CC(=O)Nc1ccc(Cl)c(C(N)=O)c1 | 3% | 7% | 2% | 10% | -3% | 6% | .
CCn1nc(C(=O)OCc2cccc(S(=O)(=O)N(C)C)c2)c2ccccc2c1=O | 2% | 10% | -7% | ? | -2% | 2% | ?
CN(Cc1ccon1)C(=O)CC1C(=O)NCCN1Cc1ccccc1C(F)(F)F (stereo not drawn) | -12% | ? | 0% | 6% | -1% | ? | .
CCOc1ccccc1C(=O)Oc1c(S(=O)(=O)c2ccc(C)cc2)c(C)nn1-c1ccccc1 | . | -1% | -4% | . | . | . | .
COc1cc(C)c(C(N)=O)c(OC)n1 | 5% | 3% | -6% | ? | 4% | ? | 1
CC(=O)OCC1=C(C(=O)OC(C)(C)C)N2C(=O)[C@@H](NC(=O)Cc3ccccc3)[C@H]2SC1 | . | . | ? | . | 2% | . | .
Cn1c(=O)[nH]c(=O)c2c1nc(Br)n2CC(O)COc1ccccc1 (stereo not drawn) | -6% | -1% | 2% | 7.1µM* | -3% | -13% | -2
O=c1[nH]c(C2CCCN(S(=O)(=O)c3ccccc3)C2)nc2c1nnn2Cc1ccccc1Br (stereo not drawn) | 2% | -9% | 2% | 7.1µM* | -9% | -7% | ?
Cc1c(Br)cc(C(=O)O)c(C)c1C | -2% | 2% | 0% | -97% | 5% | 9% | .
Cc1ccc(Cn2nnc3c(=O)[nH]c(C4CCN(S(=O)(=O)c5ccc(F)cc5)CC4)nc32)cc1 | -2% | 4% | 5% | 13µM* | 6% | 5% | 4
Cc1cc2cc(NC(=O)c3ccco3)ccc2[nH]1 | 2% | 8% | -16% | 2.5µM* | -9% | ? | ?
Cc1cc(-c2ccc(NC(=O)[C@@H]3CCCC[C@@H]3C(=O)O)c(C)c2)ccc1NC(=O)[C@@H]1CCCC[C@@H]1C(=O)O | 0% | . | 3% | 4µM* | 2% | 12% | ?
CCn1c(SCC(=O)N/N=C/c2ccc(C)o2)nnc1-c1ccc(C)cc1 | 0% | -29% | -22% | 0% | 2% | -3% | .
CC[C@H](C)[C@H](NC(=O)[C@@H]1CCCN1C(=O)[C@H](C)NC(=O)[C@H](CC(N)=O)NC(=O)[C@@H]1CCCN1C(=O)[C@@H]1CCCN1C(=O)[C@H](CCCN=C(N)N)NC(=O)[C@H](Cc1ccc(O)cc1)NC(=O)[C@H](C)NC(=O)[C@@H]1CCCN1C(=O)[C@@H]1CCCN1C(=O)[C@@H](N)[C@@H](C)O)C(=O)N[C@@H](CC(C)C)C(=O)O | . | . | . | . | . | 8% | .
